Data reported in PubChem BioAssay (Tox21).
Results filed as inconclusive are left out. A call without a number means that no potency is given here. Active and inactive are the calls of the source. The call rests on the fitted dose curve.

What follows are molecules tested against Acetylcholinesterase (Homo sapiens) (UniProt P22303) (assay: Acetylcholinesterase (AChE) small molecule antagonists: fluorescence cell-based qHTS assay (AID 1347398; further: nearly all actives have a fitted effect of over 50% in size; further: potency means the concentration at half of the fitted maximal effect)). Conditions: SH-SY5Y cells; Potency: AChE activity; outcome: AChE activity; series mostly up to 115 µM.
Chain of Acetylcholinesterase (Homo sapiens) (P22303 whole entry, looked up): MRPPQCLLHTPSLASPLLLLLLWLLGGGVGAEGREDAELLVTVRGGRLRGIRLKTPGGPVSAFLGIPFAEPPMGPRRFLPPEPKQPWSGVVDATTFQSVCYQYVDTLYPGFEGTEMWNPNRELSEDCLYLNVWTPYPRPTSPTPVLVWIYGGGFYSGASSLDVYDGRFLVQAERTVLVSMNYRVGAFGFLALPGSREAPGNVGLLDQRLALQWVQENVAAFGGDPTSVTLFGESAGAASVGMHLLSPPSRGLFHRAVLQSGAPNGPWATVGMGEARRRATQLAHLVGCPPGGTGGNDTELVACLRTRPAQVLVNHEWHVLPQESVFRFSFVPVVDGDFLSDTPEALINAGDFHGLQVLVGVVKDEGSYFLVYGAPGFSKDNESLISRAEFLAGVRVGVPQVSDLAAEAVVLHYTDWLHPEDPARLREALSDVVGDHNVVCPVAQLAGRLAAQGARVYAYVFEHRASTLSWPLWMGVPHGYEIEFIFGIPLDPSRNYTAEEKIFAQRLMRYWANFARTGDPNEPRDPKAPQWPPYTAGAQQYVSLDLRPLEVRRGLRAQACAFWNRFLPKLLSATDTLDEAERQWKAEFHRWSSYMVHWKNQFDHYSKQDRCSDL
Procedure, shortened: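 Endogenous acetylcholinesterase of SH-SY5Y neuroblastoma cells is measured in situ. After overnight attachment and 30 min compound exposure, cells receive acetylthiocholine and Thiolite Green; fluorescence is read after 40 min at room temperature.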
`Cc1noc(NS(=O)(=O)c2ccc(N)cc2)c1C` was tested, and the Potency was “inactive”.
For `CC(C)OC(=O)COc1ccc(Cl)cc1Cl`, the Potency was “inactive”.
In the case of `CC1(C)CC(O)CC(C)(C)N1`, the Potency is reported as “inactive”.
In the case of `O=C(O)c1ccccc1NCCc1ccccc1`, the Potency is reported as “inactive”.
With `Cc1cc(NS(=O)(=O)c2ccc(N)cc2)nc(C)n1` the Potency was “inactive”.
In the case of `CC1CCC(C(C)C)C(O)C1` (stereo not given), the Potency is reported as “inactive”.
With `CCCCN(CCCC)C(=S)SSC(=S)N(CCCC)CCCC` the Potency was “inactive”.
`COC(=O)CCC(=O)OC` was tested, and the Potency was “inactive”.
For `CN(C)CCCNCCC#N`, the Potency was “inactive”.
`CC(=O)[C@H]1CC[C@H]2[C@@H]3C[C@H](C)C4=CC(=O)CC[C@]4(C)[C@H]3[C@@H](O)C[C@]12C` was tested, and the Potency was “inactive”.
With `Nc1ccc(N=Nc2ccc(N)cc2)cc1` the Potency was “inactive”.
In the case of `COc1ccc(S(=O)(=O)N2C(=O)[C@@](c3ccccc3OC)(N3C[C@H](O)C[C@H]3C(=O)N(C)C)c3cc(Cl)ccc32)c(OC)c1`, the Potency is reported as “inactive”.
For `O=C(O)Cc1ccc2c(c1)C(=O)c1ccccc1CO2`, the Potency was “inactive”.
`CC(C)=CC1CC(C)CCO1` (stereo not given) was tested, and the Potency was “inactive”.
For `CC(C)(C)C1=CC(=O)C(C(C)(C)C)=CC1=O`, the Potency was “inactive”.
For `Nc1ccc(Nc2ccccc2)cc1`, the Potency was “inactive”.
In the case of `NC(CSCC(=O)O)C(=O)O` (stereo not given), the Potency is reported as “inactive”.
`O=C[O][Al]([O]C=O)[O]C=O` was tested, and the Potency was “inactive”.
`O=C(O)c1cc(C(=O)O)cc(S(=O)(=O)O)c1` was tested, and the Potency was “inactive”.
In the case of `CCCCOCCOCCOCCO`, the Potency is reported as “inactive”.
With `CC(C=O)Cc1ccc(C(C)C)cc1` (stereo not given) the Potency was “inactive”.
In the case of `COC(=O)[C@H]1[C@H]2C[C@@H]3c4[nH]c5cc(OC)ccc5c4CCN3C[C@H]2C[C@@H](OC(=O)c2cc(OC)c(OC)c(OC)c2)[C@@H]1OC`, the Potency is reported as “inactive”.
For `CC(C)(C)CC(C)(C)c1ccc(O)c(Cc2ccc(Cl)cc2Cl)c1`, the Potency was “inactive”.
`C=C1c2cccc(O)c2C(O)=C2C(=O)[C@]3(O)C(O)=C(C(N)=O)C(=O)[C@@H](N(C)C)[C@@H]3[C@@H](O)[C@H]12` was tested, and the Potency was “inactive”.
With `CCCCCCCOC(=O)c1ccc(O)cc1` the Potency was “inactive”.
For `O=C(Nc1ccccc1)c1cc(Cl)ccc1O`, the Potency was “inactive”.
In the case of `O=C(O)COC(=O)Cc1ccccc1Nc1c(Cl)cccc1Cl`, the Potency is reported as “inactive”.
With `C=C(C)C(=O)OC(C)C` the Potency was “inactive”.
`NC(=O)c1cccnc1` was tested, and the Potency was “inactive”.
`O=C(O)c1cc(Cl)cc(Cl)c1` was tested, and the Potency was “inactive”.
For `CCCCCC(=O)OCCc1ccccc1`, the Potency was “inactive”.
In the case of `CO/N=C(/C(=O)N[C@@H]1C(=O)N2C(C(=O)[O-])=C(C[n+]3ccn4ncccc43)CS[C@H]12)c1nsc(N)n1`, the Potency is reported as “inactive”.
In the case of `CCCn1cnc2c1c(=O)n(CCCCC(C)=O)c(=O)n2C`, the Potency is reported as “inactive”.
In the case of `OC1OCCOC1O` (stereo not given), the Potency is reported as “inactive”.
With `CCCC(=O)O[C@]1(C(=O)CC)CC[C@H]2[C@@H]3CCC4=CC(=O)CC[C@]4(C)[C@H]3[C@@H](O)C[C@@]21C` the Potency was “inactive”.
For `CC[C@H]1OC(=O)[C@H](C)[C@@H](O[C@H]2C[C@@](C)(OC)[C@@H](O)[C@H](C)O2)[C@H](C)[C@@H](O[C@@H]2O[C@H](C)C[C@H](N(C)C)[C@H]2O)[C@](C)(O)C[C@@H](C)C(=O)[C@H](C)[C@@H](O)[C@]1(C)O`, the Potency was “inactive”.
With `Clc1cccc(C(c2ccc3nc[nH]c3c2)n2ccnc2)c1` (stereo not given) the Potency was “inactive”.
With `CCCCCCCCCCCCCCCCCCO` the Potency was “inactive”.
With `NC(=O)Cn1c(=O)cc(CCN2CCN(c3nccc4sccc34)CC2)c2ccc(F)cc21` the Potency was 35.6 µM (active).
`CCCC(=O)C(C)=O` was tested, and the Potency was “inactive”.

What follows are molecules tested against Acetylcholinesterase (Homo sapiens) (UniProt P22303) (assay: Acetylcholinesterase (AChE) small molecule antagonists: enzyme-based qHTS assay with human liver microsomes (AID 1347399; further: nearly all actives have a fitted effect of over 60% in size)). Conditions: Potency: qHTS inhibition; outcome: qHTS inhibition; series mostly up to 115 µM.
Procedure, shortened: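 Recombinant human AChE (50 mU/mL in the enzyme mix) and human liver microsomes (0.25 mg/mL final) were preincubated with compound and NADPH (0.25 mg/mL final) for 30 min at 37 C. Acetylthiocholine/DTNB was then added; thiocholine was read colorimetrically after 10 min at room temperature.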
For `Cc1noc(NS(=O)(=O)c2ccc(N)cc2)c1C`, the Potency was “inactive”.
In the case of `CC(C)OC(=O)COc1ccc(Cl)cc1Cl`, the Potency is reported as “inactive”.
With `CC1(C)CC(O)CC(C)(C)N1` the Potency was “inactive”.
`O=C(O)c1ccccc1NCCc1ccccc1` was tested, and the Potency was “inactive”.
With `Cc1cc(NS(=O)(=O)c2ccc(N)cc2)nc(C)n1` the Potency was “inactive”.
With `CC1CCC(C(C)C)C(O)C1` (stereo not given) the Potency was “inactive”.
For `CCCCN(CCCC)C(=S)SSC(=S)N(CCCC)CCCC`, the Potency was “inactive”.
For `COC(=O)CCC(=O)OC`, the Potency was “inactive”.
For `CN(C)CCCNCCC#N`, the Potency was “inactive”.
`CC(=O)[C@H]1CC[C@H]2[C@@H]3C[C@H](C)C4=CC(=O)CC[C@]4(C)[C@H]3[C@@H](O)C[C@]12C` was tested, and the Potency was “inactive”.
For `Nc1ccc(N=Nc2ccc(N)cc2)cc1`, the Potency was “inactive”.
With `COc1ccc(S(=O)(=O)N2C(=O)[C@@](c3ccccc3OC)(N3C[C@H](O)C[C@H]3C(=O)N(C)C)c3cc(Cl)ccc32)c(OC)c1` the Potency was “inactive”.
For `O=C(O)Cc1ccc2c(c1)C(=O)c1ccccc1CO2`, the Potency was “inactive”.
For `CC(C)=CC1CC(C)CCO1` (stereo not given), the Potency was “inactive”.
With `CC(C)(C)C1=CC(=O)C(C(C)(C)C)=CC1=O` the Potency was “inactive”.
`Nc1ccc(Nc2ccccc2)cc1` was tested, and the Potency was “inactive”.
With `NC(CSCC(=O)O)C(=O)O` (stereo not given) the Potency was “inactive”.
With `O=C[O][Al]([O]C=O)[O]C=O` the Potency was “inactive”.
`O=C(O)c1cc(C(=O)O)cc(S(=O)(=O)O)c1` was tested, and the Potency was “inactive”.
For `CCCCOCCOCCOCCO`, the Potency was “inactive”.
In the case of `CC(C=O)Cc1ccc(C(C)C)cc1` (stereo not given), the Potency is reported as “inactive”.
For `COC(=O)[C@H]1[C@H]2C[C@@H]3c4[nH]c5cc(OC)ccc5c4CCN3C[C@H]2C[C@@H](OC(=O)c2cc(OC)c(OC)c(OC)c2)[C@@H]1OC`, the Potency was “inactive”.
For `CC(C)(C)CC(C)(C)c1ccc(O)c(Cc2ccc(Cl)cc2Cl)c1`, the Potency was “inactive”.
In the case of `C=C1c2cccc(O)c2C(O)=C2C(=O)[C@]3(O)C(O)=C(C(N)=O)C(=O)[C@@H](N(C)C)[C@@H]3[C@@H](O)[C@H]12`, the Potency is reported as “inactive”.
For `CCCCCCCOC(=O)c1ccc(O)cc1`, the Potency was “inactive”.
`O=C(Nc1ccccc1)c1cc(Cl)ccc1O` was tested, and the Potency was “inactive”.
With `O=C(O)COC(=O)Cc1ccccc1Nc1c(Cl)cccc1Cl` the Potency was “inactive”.
With `C=C(C)C(=O)OC(C)C` the Potency was “inactive”.
For `NC(=O)c1cccnc1`, the Potency was “inactive”.
In the case of `O=C(O)c1cc(Cl)cc(Cl)c1`, the Potency is reported as “inactive”.
`CCCCCC(=O)OCCc1ccccc1` was tested, and the Potency was “inactive”.
`CO/N=C(/C(=O)N[C@@H]1C(=O)N2C(C(=O)[O-])=C(C[n+]3ccn4ncccc43)CS[C@H]12)c1nsc(N)n1` was tested, and the Potency was “inactive”.
In the case of `CCCn1cnc2c1c(=O)n(CCCCC(C)=O)c(=O)n2C`, the Potency is reported as “inactive”.
For `OC1OCCOC1O` (stereo not given), the Potency was “inactive”.
`CCCC(=O)O[C@]1(C(=O)CC)CC[C@H]2[C@@H]3CCC4=CC(=O)CC[C@]4(C)[C@H]3[C@@H](O)C[C@@]21C` was tested, and the Potency was “inactive”.
In the case of `CC[C@H]1OC(=O)[C@H](C)[C@@H](O[C@H]2C[C@@](C)(OC)[C@@H](O)[C@H](C)O2)[C@H](C)[C@@H](O[C@@H]2O[C@H](C)C[C@H](N(C)C)[C@H]2O)[C@](C)(O)C[C@@H](C)C(=O)[C@H](C)[C@@H](O)[C@]1(C)O`, the Potency is reported as “inactive”.
For `Clc1cccc(C(c2ccc3nc[nH]c3c2)n2ccnc2)c1` (stereo not given), the Potency was “inactive”.
In the case of `CCCCCCCCCCCCCCCCCCO`, the Potency is reported as “inactive”.
With `NC(=O)Cn1c(=O)cc(CCN2CCN(c3nccc4sccc34)CC2)c2ccc(F)cc21` the Potency was “inactive”.
In the case of `CCCC(=O)C(C)=O`, the Potency is reported as “inactive”.
